The panel holds about 83,000 compounds, 20% with a hit somewhere; the sample as a whole holds those more often.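 In brief: 96-well plates, 48 h treatment, single concentration, percent growth endpoint.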 Activity calls are given as the source filed them. Rule for the calls: active = growth percent below 10; inactive = the rest.
Experiments:
Test in all cases: NCI-60 one-dose screen, 48 h (100 = growth as untreated, 0 = no growth, -100 = all killed)
Conditions in all cases: 10 µM unless noted
NCI-H23 lung = tested on: NCI-H23 lung
NCI-H226 lung = tested on: NCI-H226 lung
NCI-H322M lung = tested on: NCI-H322M lung
HOP-62 NSCLC = tested on: HOP-62 NSCLC
NCI-H460 lung = tested on: NCI-H460 lung
HOP-92 NSCLC = tested on: HOP-92 NSCLC
NCI-H522 lung = tested on: NCI-H522 lung
A549/ATCC NSCLC = tested on: A549/ATCC NSCLC
786-0 renal = tested on: 786-0 renal
COLO 205 colon = tested on: COLO 205 colon
DU-145 prostate = tested on: DU-145 prostate
K-562 leukemia = tested on: K-562 leukemia
MDA-MB-231 breast = tested on: MDA-MB-231 breast
RXF 393 renal = tested on: RXF 393 renal
SF-268 CNS = tested on: SF-268 CNS
SF-295 CNS = tested on: SF-295 CNS
SF-539 CNS = tested on: SF-539 CNS
UACC-257 melanoma = tested on: UACC-257 melanoma
M14 melanoma = tested on: M14 melanoma
MALME-3M melanoma = tested on: MALME-3M melanoma

Measured: growth

O=[N+]([O-])c1ccc(/C=N\Nc2ccccc2)cc1
inactive: NCI-H23 lung 93.9% | NCI-H226 lung 87.7% | NCI-H322M lung 83% | HOP-62 NSCLC 95.2% | NCI-H460 lung 76.7% | HOP-92 NSCLC 100% | NCI-H522 lung 61% | A549/ATCC NSCLC 57.7% | 786-0 renal 87.2% | COLO 205 colon 105% | DU-145 prostate 97.1% | K-562 leukemia 25.2% | MDA-MB-231 breast 68.2% | RXF 393 renal 107% | SF-268 CNS 73.5% | SF-295 CNS 55.3% | SF-539 CNS 107% | UACC-257 melanoma 97.2% | M14 melanoma 31.6%

COc1ccc(/C=C/C(=O)c2ccc([N+](=O)[O-])cc2)cc1
inactive: NCI-H23 lung 104% | NCI-H226 lung 102% | NCI-H322M lung 102% | HOP-62 NSCLC 104% | NCI-H460 lung 110% | HOP-92 NSCLC 87.7% | NCI-H522 lung 83.7% | A549/ATCC NSCLC 100% | 786-0 renal 94.7% | COLO 205 colon 114% | DU-145 prostate 109% | K-562 leukemia 101% | MDA-MB-231 breast 94.5% | RXF 393 renal 110% | SF-268 CNS 106% | SF-295 CNS 114% | SF-539 CNS 104% | UACC-257 melanoma 110% | M14 melanoma 106%

C#CCC(C)(O)/C=C/C1=C(C)CCCC1(C)C (stereo not given)
inactive: NCI-H23 lung 94.5% | NCI-H226 lung 85.4% | NCI-H322M lung 99.4% | HOP-62 NSCLC 96.9% | NCI-H460 lung 103% | HOP-92 NSCLC 84% | NCI-H522 lung 75.5% | A549/ATCC NSCLC 69.8% | 786-0 renal 92.6% | COLO 205 colon 113% | DU-145 prostate 103% | MALME-3M melanoma 90% | MDA-MB-231 breast 99.3% | RXF 393 renal 100% | SF-268 CNS 95.6% | SF-295 CNS 95.4% | SF-539 CNS 102% | UACC-257 melanoma 76.4% | M14 melanoma 89.4%

CC/C=C\C[C@H]1CC=C2C(=O)C=C[C@@H]2CC=CCCCC(=O)O[C@@H](CCCCC)CC=C2C(=O)C=C[C@@H]2CC=CCCCC(=O)O[C@@H](CCCCC)CC=C2C(=O)C=C[C@@H]2CC=CCCCC(=O)O[C@@H](CCCCC)CC=C2C(=O)C=C[C@@H]2CC=CCCCC(=O)O1
active: NCI-H23 lung 4.69% [7.9 µM] | HOP-62 NSCLC 8.97% [7.9 µM] | HOP-92 NSCLC 7.82% [7.9 µM] | NCI-H522 lung -16.2% [7.9 µM] | COLO 205 colon -26.7% [7.9 µM] | K-562 leukemia 7.46% [7.9 µM] | MDA-MB-231 breast -11.1% [7.9 µM] | RXF 393 renal -4.76% [7.9 µM] | SF-539 CNS 1.99% [7.9 µM] | M14 melanoma -3.08% [7.9 µM]
inactive: NCI-H226 lung 74.6% [7.9 µM] | NCI-H322M lung 85.7% [7.9 µM] | NCI-H460 lung 30.4% [7.9 µM] | 786-0 renal 23% [7.9 µM] | DU-145 prostate 20.4% [7.9 µM] | MALME-3M melanoma 26.2% [7.9 µM] | SF-268 CNS 12.5% [7.9 µM] | SF-295 CNS 53.7% [7.9 µM] | UACC-257 melanoma 54.4% [7.9 µM]

COc1cc(-c2cc3cc(O)ccc3oc2=O)cc(OC)c1OC
inactive: NCI-H23 lung 101% | NCI-H226 lung 89.2% | NCI-H322M lung 85.9% | HOP-62 NSCLC 90.9% | NCI-H460 lung 107% | HOP-92 NSCLC 86.5% | NCI-H522 lung 86.5% | A549/ATCC NSCLC 107% | 786-0 renal 98.2% | DU-145 prostate 107% | K-562 leukemia 89.1% | MALME-3M melanoma 112% | MDA-MB-231 breast 72.8% | RXF 393 renal 101% | SF-268 CNS 102% | SF-295 CNS 91.9% | SF-539 CNS 87.1% | M14 melanoma 86.9%

NC1=C(C/C(N)=N\O)C(c2ccccc2Cl)c2c(ccc3ccccc23)O1 (stereo not given)
inactive: NCI-H23 lung 86.9% | NCI-H226 lung 89.4% | NCI-H322M lung 96.4% | HOP-62 NSCLC 78.2% | NCI-H460 lung 87.8% | HOP-92 NSCLC 75.7% | NCI-H522 lung 55.4% | A549/ATCC NSCLC 87.3% | 786-0 renal 93.4% | DU-145 prostate 106% | K-562 leukemia 22.8% | MALME-3M melanoma 58.5% | MDA-MB-231 breast 86.9% | RXF 393 renal 86.4% | SF-268 CNS 82.2% | SF-295 CNS 66.7% | SF-539 CNS 83.6% | UACC-257 melanoma 96.1% | M14 melanoma 59.8%

NC(Cc1ccc(O)cc1)C(=O)N/N=C/c1ccccc1O (stereo not given)
inactive: NCI-H23 lung 99.9% | NCI-H226 lung 103% | NCI-H322M lung 94% | HOP-62 NSCLC 105% | NCI-H460 lung 108% | HOP-92 NSCLC 56.6% | NCI-H522 lung 96.6% | A549/ATCC NSCLC 97.5% | 786-0 renal 104% | DU-145 prostate 105% | K-562 leukemia 105% | MALME-3M melanoma 80.2% | MDA-MB-231 breast 109% | RXF 393 renal 115% | SF-268 CNS 104% | SF-539 CNS 104% | UACC-257 melanoma 101% | M14 melanoma 98.7%

C#CCn1c2c(c3ccccc31)C[C@]1(C)[C@H]3CC[C@@H]4[C@@H]5C(=CCC[C@H]5C(=C)C)CC[C@@]4(C)[C@]3(C)CC[C@H]1C2(C)C
inactive: NCI-H23 lung 106% | NCI-H226 lung 102% | NCI-H322M lung 103% | HOP-62 NSCLC 97.1% | NCI-H460 lung 99.8% | HOP-92 NSCLC 124% | NCI-H522 lung 96.5% | 786-0 renal 106% | COLO 205 colon 104% | DU-145 prostate 108% | K-562 leukemia 91.9% | MALME-3M melanoma 110% | MDA-MB-231 breast 101% | RXF 393 renal 128% | SF-268 CNS 97.8% | SF-295 CNS 107% | SF-539 CNS 97.1% | UACC-257 melanoma 108% | M14 melanoma 100%

— PubChem BioAssay (NCI)
